Bioassay records (PubChem)
A selection: hits, their analogues and other compounds. The true share with any hit is near 12%.
G9a block – G9a (human) methyltransferase inhibition. G9a H3K9 monomethylation, AlphaScreen, 2 h. Q96KQ7. 350,000 compounds, 8.8% hits. Potency, µM (titrated, usually from 102 µM), without a hit: at the top dose activity, negative = inhibition, hits mostly inhibitors. AID 504332; note: % is set by controls: 0 for no effect and ±100 for the full control effect; nearly all actives have a fitted effect of over 75% in size
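Readings reflect AlphaScreen signal from monomethyl-H3K9 antibody detection. HMT at 20 nM; substrate b-H3K9 500 nM; cofactor SAM 20 uM; 2 h RT reaction; compounds tested as titrations in qHTS with 15 min preincubation.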
HP1b chromo inh – HP1-beta chromodomain-methylated histone interaction inhibition; P83916; AlphaScreen HP1-beta / biotin-H3K9me3 peptide binding; Potency, µM (titrated, usually from 114 µM), without a hit: at the highest dose activity change, negative = inhibition, usual class: inhibitors; 390,000 compounds, 0.56% hits; AID 540317; note: nearly all actives have a fitted effect of over 70% in size
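Compound inhibition of the preformed complex between 50 nM HP1-beta and 50 nM biotinylated H3K9me3 peptide was read by AlphaScreen. Buffer was PBS pH 7.4 with 0.01% Tween-20. Incubations ran 30 min at room temperature, with 10 ug/mL donor/acceptor beads.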
BAZ2B block – blocks human BAZ2B. Q9UIF8. AlphaScreen BAZ2B-H3K14Ac peptide displacement. Potency, µM (top dose mostly 114 µM), for inactives: at the top dose activity change, negative = inhibition, usual class: inhibitors. 360,000 compounds, 4.4% hits; note: % is set by controls: 0 for no effect and ±100 for the full control effect; nearly all actives have a fitted effect of over 60% in size
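In this displacement format the biotinylated H3(5-23) peptide acetylated at Lys14 serves as ligand at 50 nM, with BAZ2B at 50 nM in PBS pH 7.4 containing 0.01% Tween-20. Donor and acceptor beads are 10 ug/mL final.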
JMJD2A Tudor inh – inhibitors of human JMJD2A Tudor domain; O75164; AlphaScreen JMJD2A-Tudor / H3K4me3 peptide binding; Potency, µM (series often up to 114 µM), for the others: top-dose activity change, negative = inhibition, usual class: inhibitors; 390,000 compounds, 4.4% hits; AID 504339; note: % is set by controls: 0 for no effect and ±100 for the full control effect; nearly all actives have a fitted effect of over 50% in size
Sfp PPTase inh – blocks B. subtilis Sfp PPTase activity | Q9F4F7 | Biochemical Sfp PPTase activity, qHTS | Potency, µM, without a hit: largest response in the series, negative = inhibition, most hits filed as inhibitors | 310,000 compounds, 3.5% hits;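 note: the enzyme is Sfp with the accession as filed and its product quenches rhodamine fluorescence; 0% = enzyme reaction without inhibitor and -100% = no enzyme wells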
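Sfp 15 nM + cpd, 15 min RT; start w/ rhodamine-CoA 5 uM, BHQ-2-YbbR 12.5 uM (final); 50 mM Hepes pH 7.6, 10 mM MgCl2, 0.01% NP-40, 0.01% BSA; read 525/598 nm at 0 and 30 min.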
Active calls of the source: *; ? = inconclusive; . = no result shown; ! = not active in a repeat; [ ] = remark or other dose. Calls come from the whole dose curve; as a rule, active = well fitted curve in the direction sought with a large enough effect; inconclusive = small, poorly fitted or top-dose-only effect, or another doubt; inactive = no such curve, though single readings can be large; an effect the other way counts as inactive or inconclusive. Potency is the fitted concentration of half-maximal effect.

SMILES	G9a block	HP1b chromo inh	BAZ2B block	JMJD2A Tudor inh	Sfp PPTase inh
COc1ccc(-c2sc3cc4c(cc3c2C#CC2(O)CCCCC2)OCO4)cc1	4%[0.501 µM]	39%	?	-15%	.
COc1cc(NC(=O)c2cccc(Cl)c2)ccc1NC(=O)c1cccs1	-10%[0.501 µM]	16%	1%	-18%	10%
CSCCC1COC(c2cccs2)=N1 (centres undefined)	0.89µM*	14%	.	-22%	3%
CN(C)S(=O)(=O)c1cccc(NC(=O)c2ccc(N3CCOCC3)c([N+](=O)[O-])c2)c1	50µM*	-5%	?	-33%	?
O=C(CNCc1ccc(Cl)cc1)Nc1ccc2c(c1)OCCO2	11µM*	?	56µM*	18µM*	-24%
Cc1ccc(NC(=O)CCOc2ccccc2)c(C)c1	-1%	21%	-3%	3%	-16%
CCCn1c(N)c(N(CCOC)C(=O)CSCC(=O)Nc2cccc(C)c2)c(=O)[nH]c1=O	50µM*	29%	2%	-3%	.
Cc1ccc(C)c(NC(=O)CNC(=O)N2CC(=O)Nc3ccccc32)c1	26%	65%	-4%[57.1 µM]	-3%	9%
O=C1C(=O)N(c2ccccc2)C(c2ccccc2[N+](=O)[O-])/C1=C(\O)c1ccccc1 (centres undefined)	?	?	?	-32%	13µM*
CCOC(=O)C1=C(CSc2nc(-c3ccncc3)ccc2C#N)OC(N)=C(C#N)C1c1cccnc1 (centres undefined)	35µM*	36%	8%	-14%	79µM*
CN1CC[C@@H]2C(=O)N3CCc4ccc(Br)cc4[C@@H]3C[C@@H]21	.	13%	.	-4%	.
COc1ccc2c(c1)sc(N)[n+]2Cc1cc(C)cc2cccnc12	50µM*	2%	-10%	-20%	-3%
Nc1nc(-c2ccc(Br)cc2)cs1	?	-13%	50µM*	79µM*	-6%
CCc1c(C)sc(NC(=O)c2cc(-c3ccc(OC)c(OC)c3)on2)c1C#N	7.9µM*	?	3%	-6%	11%
COc1ccccc1Cc1nc(-c2cccnc2)no1	23%	8%	25%	-15%	2%
Cc1ccc(NC(=O)C2CCN(C(=O)[C@@H]3Cc4ccccc4CN3)CC2)cc1	56µM*	45%	-11%	-8%	2%
CCN(C(=O)c1c(C)cc(=O)oc1C)c1ccc2c(c1)OCO2	-46%[59 µM]	7%	-1%	-3%	19%
COc1cccc(C(=O)NCC2CCCO2)c1 (centres undefined)	?	.	9%	.	-2%
O=C1CCc2cc(NS(=O)(=O)c3ccccc3)cc3c2N1CC3	4%[2.33 µM]	23%	8%	-13%	.
O=C1COc2ccc(S(=O)(=O)NCc3ccccc3)cc2N1	21%[59 µM]	5%	9%	-8%	12%
CC[C@H](C)[C@H](NC(N)=O)C(=O)Nc1ccc(OC)c(Cl)c1	-2%	45%	-13%	-7%	9%
O=C(c1cccc([N+](=O)[O-])c1)N1CCN(S(=O)(=O)/C=C/c2ccccc2)CC1	8.9µM*	29%	11%	-10%	.
COC(=O)c1cc(S(=O)(=O)N2CCCCC2)c[nH]1	20%[59 µM]	?	-25%	45µM*	17%
COc1ccc(NC(=O)Nc2cc(-c3cn4cccnc4n3)ccc2OC)cc1	?	20%	-36%	-23%	.
CCOC(=O)C1=C(C)NC(C)=C(C(=O)OCC)C1C(=O)OCC(=O)NCCc1ccccc1	.	34%	.	-10%	.
SMILES	G9a block	HP1b chromo inh	BAZ2B block	JMJD2A Tudor inh	Sfp PPTase inh
COc1ccc(CCNC(=O)c2ccc(OCc3c(C)noc3C)c(OC)c2)cc1	.	17%	.	-14%	.
CCN(c1ccc(NC(=O)CSc2nnc3nc(C)cc(C)n23)cc1)C(C)C	45µM*	-5%	?	-32%	4%
Cc1ccccc1NC(=O)c1c([N+](=O)[O-])cnn1C	55%	14%	-29%	-11%	17%
CCOC(=O)C1=C(C)NC(c2ccccc2)=C(C(=O)OCc2ccc([N+](=O)[O-])cc2)[C@@H]1C#Cc1ccccc1	.	.	.	.	20%
NC(=O)[C@@H]1CCOc2c(I)cc([N+](=O)[O-])cc2C(=O)N[C@@H](CO)C(=O)NCC(=O)N1	45µM*	40%	-8%	-17%	9%
COc1[nH]c(/N=C/c2ccccc2)c(C#N)c1C#N	3.2µM*	-32%	?	45µM*!	-9%
COc1ccc(-c2[nH]ncc2CN2CCSCC2)c(OC)c1	2%	17%	-3%	-6%	12%
O=C(Nc1nnc(-c2ccc(Br)cc2)o1)c1cccc(N2C(=O)CCC2=O)c1	-33%	34%	71µM*	-21%	.
COc1ccc(OC)c(NC(=O)C2CC(=O)N(Cc3ccco3)C2)c1 (centres undefined)	?	2%	-4%	-23%	.
CC(=O)Oc1ccc(/C=C2/C(=O)N(c3ccccc3)N=C2C)cc1	?	-26%[57 µM]	?	?	-10%
O=C(CCCCCNS(=O)(=O)c1ccc(Br)cc1)NCCN1CCOCC1	-64%	29%	1%	-3%	21%
N#Cc1cccc2c1-c1ccccc1/C2=N/NC(N)=S	89µM*	-16%	?	?	-26%
O=C(Cn1ccnc1)c1ccc(O)c(O)c1	?	15%	56µM*	22µM*	.
Clc1ccc(CNc2ccccc2NCc2ccc(Cl)nc2)cn1	3.2µM*	1%	?	?	-2%
O=C(CCN1CCc2ccccc21)c1ccc2c(c1)OCCO2	?	-43%	50µM*	?	?
Cc1ccc(-c2nn3c(-c4ccco4)nnc3c3ccccc23)cc1S(=O)(=O)NCC1CCCO1 (centres undefined)	20µM*	8%	-25%	-21%[57.1 µM]	50µM*
O=C(COC(=O)CCc1nc2ccccc2s1)NCc1ccco1	2%	6%	-20%	-13%	23%
COc1ccc(N2CCN(C(=O)Cc3ccc(OC)c(OC)c3)CC2)cc1	3%[59 µM]	-19%	8%[0.457 µM]	13µM*	7%
N#Cc1ccsc1NC(=O)CSc1nnnn1-c1ccc(O)cc1	.	19%	?	-22%	-20%
Cc1cc(C)n2c(SCC(=O)Nc3ccc(F)cc3F)nnc2n1	?	-5%	-13%	89µM*	1%
C/C=C\C=C\C(=O)Nc1cccc(C2=NOC3(C2)C[C@@H](C(N)=O)N(C(=O)C(c2ccccc2)c2ccccc2)C3)c1 (some centres undefined)	?	15%	?	-36%	18µM*
CC(=O)Nc1ccc2nc(SCC(=O)Nc3ccc(N4CCOCC4)c(Cl)c3)sc2c1	43%[0.501 µM]	22%	11µM*	-21%	-29%
